{"source": "PubChem BioAssay (NCATS)", "note": "Inconclusive results are not listed. A number with no mark means an inactive call. Activity calls are given as the source filed them. Calls come from the whole dose curve; as a rule, active = well fitted inhibition curve with a large enough effect; inconclusive = small, poorly fitted or top-dose-only effect; inactive = no such curve, though single readings can be large or run the other way. Potency is the fitted concentration of half-maximal effect.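 Throughout, for viability: 100% = DMSO-treated cells and 0% = medium-only wells without cells.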", "data": [{"assay": "qHTS Screen of the MIPE 4.0 Collection Against Ewings Sarcoma (TC71) (AID 1259253); note: nearly all actives have a fitted effect of over 40% in size;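 for viability (% of DMSO): 100% = DMSO-treated cells and 0% = medium-only wells without cells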", "conditions": "TC71 Ewing sarcoma viability, CellTiter-Glo, 48 h; series mostly up to 45.8 µM; viability (% of DMSO): at the top concentration", "outline": "(§1)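 Compound titrations go onto adherent log-phase cells 4 h after seeding, incubate 48 h at 37C, then CellTiter-Glo luminescence reports viability relative to DMSO and cell-free controls.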", "units": {"viability (% of DMSO)": "%"}, "values": [{"smiles": "Clc1ccccc1C(c1ccccc1)(c1ccccc1)n1cccn1", "Potency": "1.05 µM (active)"}, {"smiles": "CCOC(=O)c1cncn1[C@H](C)c1ccccc1", "viability (% of DMSO)": 128}, {"smiles": "CC(=O)OCC1=C(C(=O)O)N2C(=O)[C@@H](N)[C@@H]2SC1", "viability (% of DMSO)": 127}, {"smiles": "CC[C@@H](C(N)=O)N1CCCC1=O", "viability (% of DMSO)": 122}, {"smiles": "CCCC[N+]1(C)[C@H]2CC(OC(=O)[C@H](CO)c3ccccc3)C[C@H]1[C@H]1O[C@H]12", "note": "(some centres undefined)", "viability (% of DMSO)": 129}, {"smiles": "CCNC(=O)CC1N=C(c2ccc(Cl)cc2)c2cc(OC)ccc2-n2c(C)nnc21", "note": "(centres undefined)", "Potency": "16.6 µM (active)"}, {"smiles": "c1ccc2c(CN3CCNCC3)cccc2c1", "viability (% of DMSO)": 107}, {"smiles": "CC(C)[C@]12O[C@@H]1[C@@H]1O[C@]13[C@]1(O[C@H]1C[C@@H]1C4=C(CC[C@@]13C)C(=O)OC4)[C@H]2O", "viability (% of DMSO)": 1.41}, {"smiles": "CN1[C@H]2CC(O)C[C@H]1[C@H]1O[C@H]12", "note": "(some centres undefined)", "Potency": "26.4 µM (active)"}, {"smiles": "CCOP(=O)(OCC)C(C)NC(=O)N(CCCl)N=O", "note": "(centres undefined)", "viability (% of DMSO)": 133}, {"smiles": "CSCC[C@@H](NC(=O)[C@@H](Cc1ccccc1)NC(=O)CNC(=O)CNC(=O)[C@@H](N)Cc1ccc(O)cc1)C(=O)O", "viability (% of DMSO)": 122}, {"smiles": "CC[C@@]1(O)C(=O)OCc2c1cc1n(c2=O)Cc2cc3ccccc3nc2-1", "Potency": "0.0093 µM (active)"}, {"smiles": "CC(C)(O)C(=O)Nc1ccc([N+](=O)[O-])c(C(F)(F)F)c1", "Potency": "23.5 µM (active)"}, {"smiles": "C#C[C@]1(O)C=C[C@@H]2[C@@H]3CCC4=CC(=O)CC[C@@H]4[C@H]3CC[C@@]21CC", "viability (% of DMSO)": 105}, {"smiles": "C[C@]12CC[C@H]3[C@@H](CCC4=CC(=O)CC[C@@]43C)[C@H]1CC[C@H]2O", "viability (% of DMSO)": 107}, {"smiles": "C[C@]12CC[C@H](O)CC1=CC[C@H]1[C@H]3CCC(=O)[C@@]3(C)CC[C@@H]12", "Potency": "18.7 µM (active)"}]}, {"assay": "qHTS Screen of the MIPE 4.0 Collection Against Ewings Sarcoma (EW8) (AID 1259255)", "conditions": "EW8 Ewing sarcoma viability, CellTiter-Glo, 48 h; series mostly up to 45.8 µM; viability: at the top concentration", "outline": "as §1", "units": {"viability": "%"}, "values": [{"smiles": "Clc1ccccc1C(c1ccccc1)(c1ccccc1)n1cccn1", "Potency": "1.05 µM (active)"}, {"smiles": "CCOC(=O)c1cncn1[C@H](C)c1ccccc1", "viability": 130}, {"smiles": "CCNC(=O)CC1N=C(c2ccc(Cl)cc2)c2cc(OC)ccc2-n2c(C)nnc21", "note": "(centres undefined)", "Potency": "20.9 µM (active)"}, {"smiles": "c1ccc2c(CN3CCNCC3)cccc2c1", "viability": 103}, {"smiles": "CN1[C@H]2CC(O)C[C@H]1[C@H]1O[C@H]12", "note": "(some centres undefined)", "Potency": "23.5 µM (active)"}, {"smiles": "CC=C(C)C(=O)N[C@@H](c1ccccc1)[C@@H](O)C(=O)O[C@H]1C[C@@]2(O)[C@@H](OC(=O)c3ccccc3)[C@@H]3[C@]4(OC(C)=O)CO[C@@H]4C[C@H](O)[C@@]3(C)C(=O)[C@H](OC(C)=O)C(=C1C)C2(C)C", "viability": 6.13}, {"smiles": "CCOP(=O)(OCC)C(C)NC(=O)N(CCCl)N=O", "note": "(centres undefined)", "viability": 110}, {"smiles": "CC=C(C)C(=O)O[C@H]1C(C)=C2[C@@H]3OC(=O)[C@@](C)(O)[C@@]3(O)[C@@H](OC(=O)CCC)C[C@](C)(OC(C)=O)[C@@H]2[C@@H]1OC(=O)CCCCCCC", "Potency": "0.0935 µM (active)"}, {"smiles": "CSCC[C@@H](NC(=O)[C@@H](Cc1ccccc1)NC(=O)CNC(=O)CNC(=O)[C@@H](N)Cc1ccc(O)cc1)C(=O)O", "viability": 112}, {"smiles": "CC[C@@]1(O)C(=O)OCc2c1cc1n(c2=O)Cc2cc3ccccc3nc2-1", "Potency": "0.0118 µM (active)"}, {"smiles": "O=C(Oc1ccc([N+](=O)[O-])cc1)N1CCN(Cc2cccc(Oc3ccccc3)c2)CC1", "viability": 98}, {"smiles": "NC1=NC(=O)N2CC12", "note": "(centres undefined)", "viability": 83.8}, {"smiles": "C[C@]12CC[C@H](O)CC1=CC[C@H]1[C@H]3CCC(=O)[C@@]3(C)CC[C@@H]12", "Potency": "16.6 µM (active)"}]}]}
